Records with an inconclusive call do not appear. Where a call stands in place of a potency, no number is given. Calls of active or inactive are those of the source. Calls come from the whole dose curve; as a rule, active = well fitted inhibition curve with a large enough effect; inconclusive = small, poorly fitted or top-dose-only effect; inactive = flat fitted curve, though single readings scatter.

Glutathione peroxidase 1 (Homo sapiens), sequence (P07203 whole entry, looked up): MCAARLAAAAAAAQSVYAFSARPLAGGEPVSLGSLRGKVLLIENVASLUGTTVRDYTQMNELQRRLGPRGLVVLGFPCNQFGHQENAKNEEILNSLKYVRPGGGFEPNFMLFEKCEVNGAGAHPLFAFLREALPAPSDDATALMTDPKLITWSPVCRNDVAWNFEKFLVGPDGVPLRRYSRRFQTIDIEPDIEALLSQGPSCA

The experiment has as its target Glutathione peroxidase 1 (Homo sapiens) (UniProt P07203). Put plainly: Primary qHTS Assay for Inhibitors of Recombinant Selenoprotein Glutathione Peroxidase 1 (GPX1) (AID 1845191). Note: nearly all actives have a fitted effect of over 65% in size. The following applies: recombinant GPX1, GR-coupled NADPH fluorescence, 15 min; series mostly up to 48.8 µM; activity, negative = inhibition: at the top concentration. The essentials:
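NADPH consumption tracked by fluorescence at 340/450 nm between t=0 and t=15 min, room temperature. Final mix: 10 nM GPX1, 100 nM glutathione reductase, 1 mM GSH, 0.5 mM NADPH, 0.5 mM cumene hydroperoxide, 0.01% BSA; 30 min compound–enzyme preincubation.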
(Quantitative high-throughput screening tests each substance at several concentrations.)
`C=CC(=O)N1CCN(C(=O)c2cc(-c3cc(Cl)ccc3Cl)c(Cl)cc2OC)CC1`: the “activity, negative = inhibition” value is -25.4% (inactive). As for `Cc1cc(CN)cc(C)c1NC(=O)c1ccc(-c2cc(Cl)ccc2Cl)o1`, the “activity, negative = inhibition” value was -25.1% (inactive). With `Cc1cc(C)c(-c2csc(NC(=O)c3ccccc3)n2)c(C)c1`, the “activity, negative = inhibition” value was -18.2% (inactive). Turning to `COc1cc(N2CCN(C(C)=O)CC2)ccc1Nc1ncc(Cl)c(Nc2ccc(N3CCN(C(C)=O)CC3)cc2OC)n1`, the Potency entry was “inactive”. As to `CN(CC(=O)N(Cc1ccc(C2CCCCC2)cc1)c1ccc(C(=O)O)cc1)S(=O)(=O)c1c(F)c(F)c(F)c(F)c1F`, the result was inactive. `CC1OC2O[C@H]3[C@@H](OCC(O)[C@H]3O)OC(=O)C34CCC(C)(C)CC3C3=CCC5C6(C)CC(O)C(OC7OC(CO)C(O)C(O)C7O[C@@H]7OC[C@H](OC(=O)CC(C)(O)CC(=O)OC1C(OC1OCC(O)C(O)C1O)C2O)[C@@H](O)[C@H]7O)C(C)(CO)C6CCC5(C)C3(C)CC4` (some centres undefined): the “activity, negative = inhibition” value was -11.5% [at 27.7 µM] (inactive). As to `COCCNCc1ccc(-c2cc3nccc(Oc4ccc(NC(=S)NC(=O)Cc5ccc(F)cc5)cc4F)c3s2)nc1`, the Potency result is “inactive”. On the same count and under the same terms, with `Cc1cc(CS(=O)(=O)c2ccccc2)cc(OCc2ccc(CN3CCC[C@@H]3CO)cc2)c1` the entry was “inactive”.

As to `Cc1ccn(-c2cc(Cl)ccc2[C@@H](Oc2cc(-c3ccc(C[C@H](N)C(=O)O)cc3)nc(N)n2)C(F)(F)F)n1`, the result was inactive.

Source of the values: PubChem BioAssay (NCATS).
